Rows were chosen to be rich in hits. Some 8% of all compounds tested hit in one or more screens of this group.
SARS PLP yeast = inhibitors of SARS-CoV papain-like protease in yeast | Potency, µM (titrated, usually from 32.9 µM), inactives show top-dose activity, positive = growth rescue, most hits filed as activators | AID 485353 | actives 0.19% (n = 330,000) | S. cerevisiae expressing SARS-CoV PLpro, growth rescue; calls by dose curve; further: potency means the concentration at half of the fitted maximal effect; 0% is about no effect; nearly all actives have a fitted effect of over 55% in size
HCV inh = inhibitors of hepatitis C virus infection | Huh7.5.1 HCVcc-Cre infection, luciferase reporter, 44 h | Potency, µM (top dose mostly 41.8 µM), inactives show at the top dose activity change, negative = inhibition, hits mostly inhibitors | actives 3.4% (n = 340,000); further: potency means the concentration at half of the fitted maximal effect; on the % scale 0 is the no-effect control and ±100 the full control effect
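Infectious HCVcc-Cre (~0.5 moi) was added to cells just after compound, with cells seeded 4 h earlier at 1,000 per well. Luciferase activity after 44 h culture reported infection; substrate was incubated 15 min at room temperature before reading.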
HCMV antiviral = inhibitors of human cytomegalovirus | HFF cells, HCMV-luciferase reporter, 72 h; stronger effect = lower value | activity change, negative = inhibition, % at 57.5 µM | actives 4.5% (n = 410,000) | AID 1259415; in the data active means activity change below about -60%; inconclusive means no clear call, values can overlap the other calls; inactive means above about -39%; further: on the % scale 0 is the no-effect control and ±100 the full control effect
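Luciferase read-out from HCMV-luciferase-infected HFFs (MOI 1 PFU/cell) 72 h post infection at 37C; compounds added after 16 h cell attachment; activity normalized between buffer-only basal and Salinomycin (10uM) inhibitor controls.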
Lassa entry inh = inhibitors of Lassa virus binding or cell entry; Lassa virus pseudotype entry inhibition, cell reporter; Potency, µM (doses to about 37.9 µM), without a hit: top-dose activity change, negative = inhibition, most hits filed as inhibitors; actives 1.2% (n = 300,000); AID 540256; calls by dose curve; tested in HEK293 cells; further: potency means the concentration at half of the fitted maximal effect; on the % scale 0 is the no-effect control and ±100 the full control effect; nearly all actives have a fitted effect of over 50% in size
FMDV inh = blocks foot and mouth disease virus; actives 1.2% (n = 410,000); Potency, µM (doses to about 57.9 µM), without a hit: at the highest dose activity change, negative = inhibition, usual class: inhibitors; FMDV antiviral cell-based qHTS; AID 1159524; calls by dose curve; tested in HEK293T cells; further: read-out not given here; potency means the concentration at half of the fitted maximal effect; on the % scale 0 is the no-effect control and ±100 the full control effect; nearly all actives have a fitted effect of over 45% in size
MARV entry inh = blocks Marburg virus binding to or entry into cells; Marburg virus pseudotyped entry inhibition, cell reporter; AID 540276; actives 1.8% (n = 300,000); Potency, µM (titrated, usually from 37.8 µM), without a hit: at the top dose activity change, negative = inhibition, hits mostly inhibitors; calls by dose curve; tested in HEK293 cells; further: potency means the concentration at half of the fitted maximal effect; on the % scale 0 is the no-effect control and ±100 the full control effect
HCV inh confirm = confirmation of hepatitis C virus inhibitors; shares compounds with HCV inh; HCVcc-Cre infectious virus cell assay, luciferase, inhibition; Potency, µM (titrated, usually from 41.8 µM), inactives show at the highest dose activity, negative = inhibition, most hits filed as inhibitors; actives 78% (n = 640); further: potency means the concentration at half of the fitted maximal effect; nearly all actives have a fitted effect of over 80% in size
HCV host tox = toxic to HCV host cells, flagging false HCV inhibitors; shares compounds with HCV inh; HCV host cell line cytotoxicity counterscreen; Potency, µM (highest dose often 41.8 µM), for inactives: top-dose activity change, negative = cytotoxicity, usual class: inhibitors; actives 22% (n = 640);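 further: potency means the concentration at half of the fitted maximal effect; 44 h compound exposure; on the % scale 0 is the no-effect control and ±100 the full control effect; nearly all actives have a fitted effect of over 55% in size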
Starred values were filed as active, the others as inactive; u = inconclusive; x = no result given; ! = repeats disagree; [ ] = another dose, or the depositor's remark. Unless noted, the call rests on the fitted dose curve; in most records, active means well fitted curve in the direction sought with a large enough effect; inconclusive means small, poorly fitted or top-dose-only effect, or another doubt; inactive means no such curve, though single readings can be large; an effect the other way counts as inactive or inconclusive.

SMILES | SARS PLP yeast | HCV inh | HCMV antiviral | Lassa entry inh | FMDV inh | MARV entry inh | HCV inh confirm | HCV host tox
O=C(c1cc(COc2cccc(C(F)(F)F)c2)on1)N1C[C@H]2CC[C@H]1C2 | -5.6% | -20.8% | -13.1 | -8.9% | 0.6% | u | x | x
O=C(Nc1ccc(F)cc1F)N1CCCC(c2nc(-c3ccc(F)cc3)no2)C1 (centres undefined) | -2.0% | u | u | 14.9% | -23.8% | -19.5% | x | x
S=C(NCCCN1CCOCC1)N1CCN(c2nc(-c3ccc(Cl)cc3)cs2)CC1 | 0.3% | 3.16µM* | -90.9* | 16.4µM* | 12.6µM* | u | 7.05µM* | 28µM*
CC(C)c1cccc(-c2nc3c(Nc4ccccc4)nccc3[nH]2)c1 | x | x | -17.3 | x | x | x | x | x
O=S1(=O)c2ccc(Br)cc2N2CCC[C@@H]2CN1Cc1ccc(Cl)cc1 | x | 8.91µM* | -9.8 | u | u | x | u | 24.0%
CC(C)N(C(=O)Nc1ccc2nsnc2c1)C(C)C | -0.1% | 4.47µM* | -101.3* | x | 0.1% | x | -16.3% | 35.4%
NC(N)=NC(N)=NCCc1ccccc1 | -0.6% | 3.16µM*! | -81.9* | -13.3% | -22.7% | -36.7% | 2.8µM* | u
CSc1scc2c1-c1nc(SCC(=O)C(C)(C)C)ncc1CC2 | -0.3% | 8.91µM* | u | x | -5.0% | x | 25µM* | -15.6%
COc1ccc(CNc2cccc3[nH]c(C(F)(F)F)nc23)cc1OC | 0.0% | 5.62µM* | 1.5 | x | -24.3% | x | 22.3µM* | 3.5%
N.N.N.N.N.N.N.N.N.N.N.N.N.N.O.O.[Ru+4].[Ru+5].[Ru+5] | x | x | x | -26.2% | x | u | x | x
CCCCN(C(C)=O)c1ccc2c(c1)C1CC2CCN1C(=O)OCc1ccccc1 (centres undefined) | x | 3.55µM* | u | x | 39.8µM* | x | 3.96µM* | 7.91µM*
Cc1cc(NCc2ccccn2)n2nc(C)c(-c3ccc(Cl)cc3)c2n1 | -0.5% | 4.47µM* | -98.8* | u | -27.2% | 10µM* | 11.2µM* | -27.8%
COC1OC2COC(c3ccccc3)OC2C(O)C1NC(C)=O (centres undefined) | x | -0.4% | 9.2 | x | -24.4% | x | x | x
CCn1c(SCC(=O)Nc2cc(C)on2)nc2c(c1=O)SC(C)C2 (centres undefined) | -4.0% | -13.8% | 2.5 | 9.4% | x | 19.3% | x | x
Cc1cc(/C=N/NC(=O)c2ccccc2F)c(C)n1-c1ccccc1 | 0.5% | 7.94µM* | u | x | 25.8% | x | u | -21.8%
O=C(CCc1nnc2n(Cc3ccc(Cl)cc3)c(=O)c3ccccc3n12)N1CCN(c2ccccn2)CC1 | 12.9% | 3.55µM* | x | -0.9%[46.1 µM] | u | -10.1%[46.1 µM] | 3.96µM* | 47.6%
O=C(CCN1Cc2ccccc2OC(c2ccccc2F)C1)N1CCC(N2CCCC(O)C2)CC1 (centres undefined) | x | x | x | x | 7.3% | x | x | x
Cc1oc(-c2cccc(Cl)c2)nc1CN1CCC(C(=O)NC(C)C)CC1 | x | x | 9.3 | u | 3.1% | 24.5%[46.1 µM] | x | x
COc1cc(OC)cc(-c2c(-c3ccc(F)cc3)c3cc(-c4ccc5[nH]ccc5c4)ccc3n2C)c1 | 1.4% | 3.16µM* | -29.2 | x | 52.3% | x | 7.91µM* | u
COc1cc2c(cc1OC)C(C)N(C(=O)[C@@H](NC(=O)c1ccccc1)C(C)C)CC2 (some centres undefined) | 16.4% | 1.41µM* | u | u | -18.9% | u | u | 5.6%
COCC(=O)NCc1nc2cccnc2n1Cc1ccc(F)cc1 | x | x | 4.6 | 3.4%[46.1 µM] | -8.9% | x | x | x
CC(C)(C)c1cc[n+](C2=C([O-])c3ccccc3C(=O)/C2=N\S(=O)(=O)c2cccs2)cc1 | 0.3% | 2.82µM* | -99.5* | u | 8.91µM* | 10µM* | 25µM* | u
